# Screens as filed in PubChem BioAssay.
# Pf growth 96h: Primary qHTS for delayed death inhibitors of the malarial parasite plastid, 96 hour incubation; Potency, µM (doses to about 28.7 µM), for the others: at the top dose activity change, negative = inhibition, hits mostly inhibitors; actives 6.9% (n = 320,000); P. falciparum luciferase reporter growth, 96 h; note: potency is the fitted concentration of half-maximal effect
#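 96 h incubation, 37 C, 5% CO2, of luciferase-reporter P. falciparum-infected RBCs (2% hematocrit, 0.05% parasitemia final) with test compounds; endpoint luminescence.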
# HCMV antiviral: qHTS Assay for inhibitors of the human cytomegalovirus (HCMV); HFF cells, HCMV-luciferase reporter, 72 h; stronger effect = lower value; activity change, negative = inhibition, % at 57.5 µM; actives 4.5% (n = 410,000); AID 1259415, 2018; in the data active = activity change below about -60%; inconclusive = no clear call, values can overlap the other calls; inactive = above about -39%
#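 HFF cells seeded 16 h at 37C, treated with compounds, infected with luciferase-reporter HCMV at MOI 1 PFU/cell; luciferase read at 72 h post infection, normalized to buffer-only and Salinomycin controls.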
# MARV entry inh: qHTS for inhibitors of binding or entry into cells for Marburg Virus; Marburg virus pseudotyped entry inhibition, cell reporter; Potency, µM (top dose mostly 37.8 µM), for the others: at the top dose activity change, negative = inhibition, most hits filed as inhibitors; actives 1.8% (n = 300,000); calls by dose curve; tested in HEK293 cells; note: potency is the fitted concentration of half-maximal effect
# Lassa entry inh: qHTS for Inhibitors of binding or entry into cells for Lassa Virus; Potency, µM (doses to about 37.9 µM), inactives show at the top dose activity change, negative = inhibition, hits mostly inhibitors; AID 540256, 2011; Lassa virus pseudotype entry inhibition, cell reporter; actives 1.2% (n = 300,000); calls by dose curve; tested in HEK293 cells; note: potency is the fitted concentration of half-maximal effect; nearly all actives have a fitted effect of over 50% in size
# HCV inhibitor: qHTS Assay for Inhibitors of Hepatitis C Virus (HCV). Huh7.5.1 HCVcc-Cre infection, luciferase reporter, 44 h. Potency, µM (highest dose often 41.8 µM), inactives show at the highest dose activity change, negative = inhibition, most hits filed as inhibitors. actives 3.4% (n = 340,000). AID 651820, 2012; note: potency is the fitted concentration of half-maximal effect
#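 After 44 h co-culture of compound, cells and HCVcc-Cre (~0.5 moi), substrate is added for 15 min at room temperature and luciferase measured over 15 sec. Cells were seeded at 1,000/well and pre-cultured 4 h.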
# Pf growth 48h: Primary qHTS for delayed death inhibitors of the malarial parasite plastid, 48 hour incubation. P. falciparum luciferase growth in erythrocytes, 48 h. Potency, µM (titrated, usually from 28.7 µM), for the others: at the top dose activity change, negative = inhibition, hits mostly inhibitors. actives 5.9% (n = 310,000). AID 504832, 2011; note: potency is the fitted concentration of half-maximal effect
#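 Luciferase-expressing parasites in RBCs, 2% Hct / 0.1% parasitemia final; RPMI 1640 + 0.5% Albumax; 37 C, 5% CO2, one generation; luminescence read-out, lower signal = inhibition.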
# * marks the source's active call; other numbers are inactive results; ? = inconclusive; · = not tested or not shown; ! = not active in a repeat; [ ] = dose if it differs, or a comment. Sampled rows, rich in hits. Any-hit rate of the full collection: about 14%. Unless noted, calls come from the whole dose curve; as a rule, active = well fitted inhibition curve with a large enough effect; inconclusive = small, poorly fitted or top-dose-only effect, or another doubt; inactive = no such curve, though single readings can be large or run the other way. % is set by controls: 0 for no effect and ±100 for the full control effect.
SMILES,Pf growth 96h,HCMV antiviral,MARV entry inh,Lassa entry inh,HCV inhibitor,Pf growth 48h
CCN1C(=O)/C(=C2\C=CC3=C(CCCC3)N2CC)SC1=S,·,·,-6.6%,·,·,·
CN(C)CCSc1nc(N)c2c3c(sc2n1)CN(C)CC3,?,6.2,-19.5%,-1.5%,0.2%,4.15µM*
Cc1cccc(NC(=O)Cn2c(O)c(N=NC(=O)c3ccccc3O)c3ccccc32)c1,27.7%,-29.5,?,?,2.4%,20.2%
CSc1ccccc1OCc1cc(C(=O)N2CCSCC2)no1,0.0%,?,?,?,5.8%,49.6%
COc1cccc(CN2CC3(CCN(C)CC3)c3c(n(C)c4cc(OC)ccc34)[C@H]2CO)c1,·,-14.1,·,·,·,·
COc1ccc(CC(NC(C)=O)C(=O)NC2CCN(S(=O)(=O)c3ccc(NC(C)=O)cc3)CC2)cc1 (stereo not drawn),?,-2.7,?,20.5%[46.1 µM],-7.0%,-24.8%
CC(C)Cn1c(N)c(C(=O)COC(=O)c2ccccc2F)c(=O)n(C)c1=O,22.1%,-21.0,-0.9%[46.1 µM],-25.0%[46.1 µM],11.2µM*,-1.5%
COc1ccc(C(=O)COC(=O)Cn2cnc3ccccc3c2=O)c(OC)c1,16.9%,6.6,-20.0%,-2.9%,0.1%,11.7%
COc1cc2cc(CNc3ccccc3)c(=O)n(CC(=O)Nc3ccc(C)c(Cl)c3)c2cc1OC,·,60.6,·,0.6%[46.1 µM],·,·
CCOC(=O)c1cc2c(=O)n3ccccc3nc2n(CC(C)C)c1=NC(=O)C(C)(C)Oc1ccc(Cl)cc1,·,-4.5,14.7%[46.1 µM],10.4%[46.1 µM],·,·
Cc1cc(C)c2oc(C(=O)Nc3nnc(C(C)C)s3)cc(=O)c2c1,21.8%,-66.4*,8.1%,0.5%,-5.5%,5.7%
Cc1nc(Nc2ccc(O)cc2)c2c3c(sc2n1)CCCC3,?,-75.9*,?,?,?,14.7µM*
CO[C@H]1CN(C)C(=O)c2ccc(NC(=O)NC(C)C)cc2OC[C@H](C)NC[C@H]1C,·,12.5,·,·,·,·
Cc1ccc2c(c1)N(C(=O)CCC(=O)NCc1ccccc1Cl)CC(C)O2 (stereo not drawn),·,-15.3,?,0.5%[46.1 µM],·,·
CCOC(=O)Nc1ccc2c(c1)N(C(=O)CN1CCN(C)CC1)c1ccccc1S2,124.1%,3.8,?,-13.7%,?,9.28µM*
Clc1ccc(CN2CCN(c3ncnc4scc(-c5cccs5)c34)CC2)cc1,13.1µM*,-97.8*,?,?,?,·
COC(=O)[C@]1(CC(C)C)N[C@H](c2ccc(-c3ccc4c(c3)OCO4)cc2)[C@@H]2C(=O)N(C)C(=O)[C@@H]21,13.1µM*,20.7,·,·,-1.5%,?
CC1Cc2cc(S(=O)(=O)N3CCC(C(N)=O)CC3)ccc2N1C(=O)C1CC1 (stereo not drawn),11.7µM*,-6.4,·,·,-7.8%,0.0%
Cc1cc(C)c(S(=O)(=O)N2CCCCC2)c(C)c1N(C)S(=O)(=O)c1ccc(Cl)cc1,?,?,?,?,?,9.28µM*
COCC(C)n1c(SCC(=O)NC(=O)NC2CCCC2)nc2ccccc2c1=O (stereo not drawn),?,4.3,·,·,10.7%,13.1µM*
Cc1nn(C)c(C(=O)Nc2ccn(Cc3c(F)c(F)cc(F)c3F)n2)c1[N+](=O)[O-],·,?,-4.6%,27.7%,-3.1%,-3.9%
Cc1ccccc1N1CC(C(=O)Nc2ccc(Br)cc2)CC1=O (stereo not drawn),·,9.6,13.8%[46.1 µM],7.0%[46.1 µM],·,·
Cc1cccc(CN2C(=O)/C(=C\c3ccc(C(=O)NCCCN4CCN(C)CC4)cc3)Oc3ccccc32)c1,45.4%,?,·,·,·,?
CCOC(=O)[C@]12CCC=C1N(Cc1ccc(Cl)cc1Cl)C(=O)[C@H](CC(=O)NCc1ccc(C)o1)C2,·,7.2,·,·,·,·
COc1ccc(C(=O)Nc2cccnc2Cl)cc1OC,0.5%,-87.4*,·,·,3.9%,22.9%
SMILES,Pf growth 96h,HCMV antiviral,MARV entry inh,Lassa entry inh,HCV inhibitor,Pf growth 48h
CCCCCCn1c2c(c(=N)c3c1CCC3)CCC2,20.9%,-104.3*,8.2µM*,3.66µM*,10µM*,0.208µM*
COc1ccc(CCNC(=O)CN2C(=O)COc3ccc(C)cc32)cc1OC,·,-2.7,8.4%[46.1 µM],?,·,·
Cc1ccc(S(=O)(=O)/N=C2\C=C(Nc3ccc(O)cc3)C(=O)c3ccccc32)cc1,·,·,?,2.82µM*,6.31µM*,·
CC(C)(O)c1cc2ccc(C#Cc3ccsc3)cc2c(=O)o1,42.6%,18.9,·,·,?,25.2%
COC(=O)CC=C[C@@H](C)[C@@H](Cc1ccccc1Br)OC,·,·,-3.5%[14.2 µM],0.1%[14.3 µM],·,·
COc1ccc(N(Cc2cccs2)C(=O)COc2ccc(C(C)C)cc2)cc1,·,3.8,-14.2%[46.1 µM],13.5%[46.1 µM],·,·
Fc1ccc2nc(-c3ccccc3)ccc2c1,·,1.4,·,·,·,·
O=C(Nc1ccc(Br)cc1F)c1ccc2c(c1)N(Cc1ccccc1)C(=O)CS2=O (stereo not drawn),?,-35.6,·,·,-0.9%,?
Cc1nc(-c2cccnc2)sc1C(=O)Nc1cccc(C(F)(F)F)c1,11.7µM*,?,-10.1%,13.0%,-1.4%,?
COc1cccc(CNC(=O)c2ccc3nc(-c4ccccc4)c(-c4ccccc4)nc3c2)c1OC,·,5.3,·,?,·,·
CN(C)c1ccc(S(=O)(=O)NCC(=O)NCCC2=CCCCC2)cc1[N+](=O)[O-],?,-16.3,-4.7%,-22.5%,-3.4%,11.7µM*
O=C(NCCc1ccc(Cl)cc1)C1CC(=O)N(C2CCCC2)C1 (stereo not drawn),-18.7%,-39.0,·,·,0.9%,32.3%
Cc1cccc(NC(=S)NC2CC3CCCC(C2)N3Cc2ccccc2)c1C (stereo not drawn),1.1%,?,?,-20.2%,?,5.86µM*
COc1ccccc1N1CCN(C(=O)c2cccs2)CC1,?,-24.8,·,·,11.2%,4.7%
CCOc1ccc(NC(=O)CSc2ncc(-c3ccc(F)cc3)n2Cc2ccco2)cc1,?,-27.0,·,·,10µM*,?
CCC(C(=O)NC1CCCCCC1)n1nc(C)n2c(cc3occc32)c1=O (stereo not drawn),?,0.0,·,·,-18.9%,15.7%
CN(C)CCCNC(=O)C(=O)NCC(c1ccc2c(c1)OCO2)N1CCOCC1 (stereo not drawn),·,65.9,·,0.1%[46.1 µM],·,·
COC(=O)c1sc2nc(-c3ccccc3)nc(N3CCN(C)CC3)c2c1C,·,13.4,?,?,-29.2%,3.7µM*
Cc1[nH]c(C)c(S(=O)(=O)NCc2ccc(OC(C)C)cc2)c1C(=O)N1CCCC1,-15.6%,-30.8,·,·,4.7%,-1.3%
Cn1cc(C(=O)NCc2ccc(F)cc2)c(=O)c2cc(S(=O)(=O)N3CCCCC3)ccc21,-25.1%,16.9,?,13.7%[46.1 µM],?,14.7µM*
COc1cc(Nc2ccccn2)cc(C(=O)Nc2cccc(C(F)(F)F)c2)c1,25.5%,-68.5*!,·,·,?,?
COC(=O)c1c(C(=O)OC)c2c3cc(OC)c(OC)cc3cc([Si](C)(C)C)n2c1C(=O)OC,·,·,24.3%[14.2 µM],·,·,·
CCCCn1c2c(c(=N)c3c1CCC3)CCC2,0.0329µM*,-88.7*,?,?,?,0.147µM*
